From PubChem BioAssay (NCI)
Compounds without any hit were thinned out: in the full panel of roughly 79,000, 15% have a hit. Cut-off read from the data, not from the text of the source: active = growth inhibition above about 70%; inactive = the rest.

Assays:
[1] = NCI Yeast Anticancer Drug Screen. Data for the rad50 strain (AID 155);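 note: 0% = growth of vehicle-only cultures of the same strain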; conditions: S. cerevisiae rad50 strain growth inhibition; at 50.0 µM; active compounds read high
Outline: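 A DNA repair-deficient yeast mutant serves as the test organism; compound-induced growth inhibition is calculated against vehicle-treated cells.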

[2] = NCI Yeast Anticancer Drug Screen. Data for the mec2-1 strain (AID 157); conditions: S. cerevisiae mec2-1 strain, at 50.0 µM, active compounds read high
Outline: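 Strain: mec2-1 (DNA repair/cell cycle alteration). Compound exposure, then growth measured; inhibition expressed relative to vehicle.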

[3] = NCI Yeast Anticancer Drug Screen. Data for the sgs1 mgt1 strain (AID 161);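 note: 0% = growth of cultures given vehicle only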; conditions: S. cerevisiae sgs1 mgt1 strain, at 50.0 µM, active compounds read high
Outline: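 Genetically altered yeast, compound exposure, growth inhibition relative to vehicle.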

[4] = NCI Yeast Anticancer Drug Screen. Data for the cln2 rad14 strain (AID 165);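 note: 0% = growth equal to vehicle treated cultures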; conditions: S. cerevisiae cln2 rad14 strain, at 50.0 µM, active compounds read high
Outline: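 Compounds are applied to the cln2 rad14 yeast strain, and growth is then compared with that of vehicle-treated cultures to give inhibition.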

[5] = NCI Yeast Anticancer Drug Screen. Data for the bub3 strain (AID 167); conditions: S. cerevisiae bub3 mutant strain, at 50.0 µM, active compounds read high
Outline: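 Inhibition values come from growth of compound-treated mutant yeast normalised to vehicle-treated controls.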

[6] = NCI Yeast Anticancer Drug Screen. Data for the mlh1 rad18 strain (AID 175); conditions: S. cerevisiae mlh1 rad18 strain growth inhibition; at 50.0 µM; active compounds read high
Outline: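 Read-out is yeast growth inhibition, calculated against vehicle-only controls. The compound was applied to a strain engineered with DNA damage repair alterations.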

Measured: growth inhibition

Cc1cncc(C)c1P(=O)(O)O
inactive: [1] -10.3% | [2] -6.1% | [3] -9.05% | [4] -19.8% | [5] 3.55% | [6] 3.65%

CC(=O)c1cccc2ccccc12
inactive: [1] -7.8% | [2] 5.55% | [3] 3.65% | [4] -9.1% | [5] -11.1% | [6] -5.95%

CS/C(N)=N\C(=O)N(C)C
inactive: [1] 2.75% | [2] -14.5% | [3] -4.45% | [4] -20.6% | [5] -8.55% | [6] 3.65%

CCCNC(=O)c1cccc2c1-c1ccccc1C2=O
inactive: [1] -0.55% | [2] 3.85% | [3] -2.65% | [4] -1.7% | [5] 4.65% | [6] -1.45%

COc1ccc(C(CC(=O)O)c2ccc(OC)c(OC)c2)c(OC)c1 (stereo unspecified)
inactive: [1] 3.4% | [2] -1.25% | [3] -6.65% | [4] -59.9% | [5] -1.6% | [6] 5.15%

NC1=NN(c2ccccc2)C(=O)C1C(=O)C(=O)Nc1ccc(Cl)c(Cl)c1 (stereo unspecified)
inactive: [1] -6.4% | [2] -23.8% | [3] 11.8% | [4] 0.15% | [5] 12.2% | [6] -6.2%

CC(=O)NC(C)NC(C)=O
inactive: [1] -11.8% | [2] -9.95% | [3] -13.8% | [4] -86.5% | [5] 7.25% | [6] -5.35%

CCN(CC)c1ccccc1-c1ccccc1
inactive: [1] 34.9% | [2] 20.1% | [3] 1.05% | [4] -58.6% | [5] 6.05% | [6] 20.1%

O=C(NC(=O)c1c(F)cccc1F)Nc1ccc(OCc2ccccc2)cc1
inactive: [1] 24.4% | [2] 0.15% | [3] 5.45% | [4] 9% | [5] -4.15% | [6] 21.4%

NC(=O)NC1CC1c1ccccc1 (stereo unspecified)
inactive: [1] -6.6% | [2] 4.1% | [3] -2.7% | [4] 22.1% | [5] -10.3% | [6] -1.45%

CC(C)c1ccc(O)c(C(C)(C)C)c1
inactive: [1] -25.5% | [2] -29.8% | [3] -14.3% | [4] -13.9% | [5] -32.5% | [6] -14.6%

C=Cc1ccc(C[n+]2cccc(C(N)=O)c2)cc1
inactive: [1] -15.2% | [2] -17% | [3] -2.95% | [4] -1.75% | [5] 17.2% | [6] -35.9%

CC1=CCC(C(C)(C)NC(=O)c2ccccc2)C/C1=N/O (stereo unspecified)
inactive: [1] -56.7% | [2] -43% | [3] -60.3% | [4] -49.2% | [5] -43.7% | [6] -66.5%

CC1(C)S/C(=C\c2ccccc2)c2nc3ccccc3c(=O)n21
inactive: [1] -6.8% | [2] -7.2% | [3] -16.1% | [4] 2.3% | [5] -0.4% | [6] -21.4%

O=C(NNC(O)C(F)(F)F)c1ccccc1 (stereo unspecified)
inactive: [1] 12.3% | [2] 2.4% | [3] 10.1% | [4] -35.2% | [5] 11.2% | [6] 1.5%

CC1(C)c2ccccc2-c2nc3ccccc3nc2C1O (stereo unspecified)
inactive: [1] 4.65% | [2] 18.8% | [3] -8% | [4] -14% | [5] 1.95% | [6] -9.7%

CC1CCC(C(C)C)N(C)CC1 (stereo unspecified)
inactive: [1] -17.2% | [2] -22.6% | [3] -6% | [4] 3.75% | [5] -8.15% | [6] -2.2%

Oc1ccc(Cl)cc1C1=NC(/N=C\c2ccccc2)=NC(c2ccccc2)C1 (stereo unspecified)
inactive: [1] -0.7% | [2] -4.05% | [3] -43% | [4] -8.1% | [5] -36.8% | [6] -45%

COc1ccc(C(=O)O)c2c(=O)c3ccccc3[nH]c12
inactive: [1] -28.8% | [2] -3.2% | [3] -8.55% | [4] 17.2% | [5] 3.2% | [6] 26.8%

O=C(O)/C=C/c1ccncc1
inactive: [1] -1.7% | [2] -6.35% | [3] -7.15% | [4] 3.75% | [5] -0.3% | [6] 5.1%

CN(C)c1ccc(/C=C(\C#N)c2c(Cl)cccc2Cl)cc1
inactive: [1] -13.9% | [2] -8.55% | [3] -11.1% | [4] -25.4% | [5] 8.3% | [6] -5.75%

COC(=O)C1=CO[C@@H](C)[C@@H]2CN3CCc4c([nH]c5ccc(OC)cc45)[C@@H]3C[C@H]12
inactive: [1] 8.9% | [2] -19.9% | [3] -24.9% | [4] -18.6% | [5] -2.9% | [6] -16.4%

CC(C)CC(CCl)Cc1nc2ccccc2[nH]1 (stereo unspecified)
inactive: [1] 13.1% | [2] 4.05% | [3] 39.8% | [4] 14.9% | [5] 33.6% | [6] 27.5%

CCOC(=O)/C(C#N)=C(\CC)c1ccccc1
inactive: [1] -8.5% | [2] -8.85% | [3] -3.85% | [4] -0.15% | [5] -8.85% | [6] -21.5%

C[Si](C)(CCCNCCN)O[Si](C)(C)CCCNCCN
inactive: [1] -7.3% | [2] -24.1% | [3] 5.65% | [4] -2.1% | [5] 9.2% | [6] 9.95%

CCc1c(COC(=O)NC)c(COC(=O)NC)cc2c1[nH]c1ccccc12
inactive: [1] -16.6% | [2] -1.95% | [3] -2.95% | [4] -16.4% | [5] -41% | [6] -14.6%

CC/C(CC(C)CC)=N\O (stereo unspecified)
inactive: [1] -17.4% | [2] -18.2% | [3] -23.4% | [4] 12.5% | [5] -4.55% | [6] -5.75%

c1ccc(-c2nc3n(n2)CCC(c2ccccc2)S3)cc1 (stereo unspecified)
inactive: [1] -7.95% | [2] -18.1% | [3] -15.5% | [4] 3.9% | [5] 6.1% | [6] -8.75%

CC(=O)Nc1c(OC(C)=O)ccc2cc(Br)ccc12
inactive: [1] -0.15% | [2] 20.9% | [3] 12.4% | [4] -15.2% | [5] -0.25% | [6] 8.85%

CC(C)Nc1nc(N)nc2nc(-c3ccc(Cl)cc3)c(-c3ccc(Cl)cc3)nc12
inactive: [1] -8.7% | [2] -2.5% | [3] -6.85% | [4] -17.4% | [5] 8% | [6] 8%

O=C(c1cccs1)N(C(=S)N1CCN(c2ccccc2)CC1)c1ccccc1
inactive: [1] -2.7% | [2] -11.1% | [3] 4.55% | [4] -7.8% | [5] -30.4% | [6] -4.3%

CSCCC(NC(=O)c1ccccc1)C(=O)O (stereo unspecified)
inactive: [1] -2.95% | [2] -15% | [3] 1.35% | [4] 3.85% | [5] 3.3% | [6] -10.6%

C[C@H](N)C(=O)/C=C/c1ccccc1
inactive: [1] -18.8% | [2] -30.6% | [3] -6.05% | [4] 14.9% | [5] 8.8% | [6] -8.5%

O=C1c2cc(Cl)ccc2-c2c(Cl)cccc21
inactive: [1] 22.9% | [2] -4.95% | [3] -10.9% | [4] 2.05% | [5] 4.05% | [6] -14.9%

CCCCN(CCCC)CC(O)c1cc(-c2cccc(I)c2)nc2c(Cl)cc(Cl)cc12 (stereo unspecified)
inactive: [1] 38.6% | [2] 4.4% | [3] -4.75% | [4] -11.1% | [5] -6.15% | [6] 29.3%

O=C1c2c(-c3ccccc3)ccc(-c3ccccc3)c2C(=O)c2c(-c3ccccc3)ccc(-c3ccccc3)c21
inactive: [1] -4.4% | [2] -3.4% | [3] 2.3% | [4] -6.8% | [5] -2.6% | [6] -13.6%

COc1ncnc2ccccc12
inactive: [1] -30.9% | [2] -16.8% | [3] -20.8% | [4] -32.8% | [5] -25.2% | [6] -25.1%

CCOc1cccc(C=Nc2ccccc2SSc2ccccc2N=Cc2cccc(OCC)c2O)c1O
inactive: [1] 42.2% | [2] 18.6% | [3] 61.5% | [4] 2.85% | [5] 68.6% | [6] 68.5%

COc1ccc(OCOCOc2ccc(OC)cc2)cc1
inactive: [1] -8.05% | [2] 9.5% | [3] 12.2% | [4] -285% | [5] 42.9% | [6] -27.8%

Nc1nnc(-c2ccccc2)nn1
inactive: [1] 4.05% | [2] 4% | [3] 12.1% | [4] -1.15% | [5] 6.55% | [6] 9.25%

COC(=O)C(=O)C(C)C(=O)C(C)c1nc(NC(=O)Nc2ccc(Cl)cc2)n[nH]1 (stereo unspecified)
inactive: [1] 1.65% | [2] -3.7% | [3] 3% | [4] -32% | [5] 13.4% | [6] 7.1%
